{"source": "PubChem BioAssay AID1259240", "about": "(Keith Lab, Institute of Cancer Science, University of …, 2017)", "note": "Values without a mark were called inactive. Calls of active or inactive are those of the source. Cut-off read from the data, not from the text of the source: active = fold change mostly below about -2 (no sharp cut-off); inactive = mostly above about -1.8."}
{"assay": "TERT promoter activity modulators, primary screen, cell-based, luciferase reporter, human (AID 1259240)", "settings": "A2780 TERT promoter luciferase reporter, 16 h; at 20 µM, fold versus average of vehicle-only wells"}
{"compound": "CN(C)S(=O)(=O)N(CC(=O)Nc1ccccc1F)c1ccccc1", "fold change": -1.38}
{"compound": "O=C(Nc1ccc2nc3n(c(=O)c2c1)CCCCC3)C(=O)N1CCOCC1", "fold change": 1.01}
{"compound": "CCOc1cc(C2CC(=O)Nc3cc4c(cc32)OCCO4)ccc1O", "note": "(stereo not drawn)", "fold change": -1}
{"compound": "CCCN(CCC)C(=O)C1CCCN(S(=O)(=O)c2ccc3c(c2)oc(=O)n3C)C1", "note": "(stereo not drawn)", "fold change": 1.49}
{"compound": "O=c1/c(=C/c2ccc(F)cc2)sc2nc(-c3ccco3)nn12", "fold change": -1.22}
{"compound": "O=S(=O)(Nc1cccc(C(F)(F)F)c1)c1cccc2cccnc12", "fold change": -1.42}
{"compound": "CCCC1=NN(C(=O)CSCc2ccccc2Cl)C(O)(C(F)(F)F)C1", "note": "(stereo not drawn)", "fold change": "-2.03 (active)"}
{"compound": "COc1ccc(-c2csc3nc(-c4ccccc4F)oc(=O)c23)cc1OC", "fold change": -1.03}
{"compound": "c1cc2nncn2nc1N1CCN(C2CCCCC2)CC1", "fold change": -1.21}
{"compound": "CCOC(=O)C1=C(CS(=O)(=O)c2ccc(C)c(C)c2)NC(=O)NC1c1ccc(O)c(OC)c1", "note": "(stereo not drawn)", "fold change": 1.22}
{"compound": "COc1ccc(S(=O)(=O)c2cc3ccc(O)cc3oc2=O)cc1OC", "fold change": -1.34}
{"compound": "Cc1cc(C)c2c(=O)n(CC(=O)N3CCOCC3)sc2n1", "fold change": 1.35}
{"compound": "CC(C)Oc1cc(O)c2c(=O)c(-c3ccc(O)cc3)coc2c1", "fold change": "-6.88 (active)"}
{"compound": "Cc1nnc(SCc2nc(-c3ccc(Cl)cc3)no2)n1-c1ccccc1", "fold change": -1.9}
{"compound": "Cn1c2ccccc2c2cnn(CC(=O)NCCc3c[nH]c4ccccc34)c(=O)c21", "fold change": 1.23}
{"compound": "C=CCn1c(Oc2ccc(C(=O)OC)cc2)nc2c1c(=O)n(C)c(=O)n2C", "fold change": "-2.04 (active)"}
{"compound": "CCc1ccc2c(c1)c1n[nH]c(=S)nc1n2CC", "fold change": 1.17}
{"compound": "C1=C(c2cccnc2)Nc2nc3ccccc3n2C1c1cccs1", "note": "(stereo not drawn)", "outcome": "inactive"}
{"compound": "Cc1nn(-c2cc(N3CCCCC3)ccc2N)c(=O)c2ccccc12", "fold change": -1.45}
{"compound": "O=C(NCc1ccncc1)c1cc(-c2ccc3c(c2)OCO3)nc2ccccc12", "fold change": -1.04}
{"compound": "COc1cc(C(=O)Nc2ccc3oc(-c4ccncc4)nc3c2)cc(OC)c1OC", "fold change": -1.49}
{"compound": "Cc1[nH]nc2c1C(c1cccs1)NC2=O", "note": "(stereo not drawn)", "fold change": -1.17}
{"compound": "CCc1cccc(Nc2nc3ccccc3n3nnnc23)c1", "fold change": "-12.7 (active)"}
